Source: PubChem
Shown are actives, neighbours in structure and some others; about 11% of the full set was active somewhere.
CBFb-RUNX1 inh: CBF-beta/RUNX1 interaction disruption. Potency, µM (highest dose often 59.8 µM), without a hit: at the top dose activity, negative = inhibition, hits mostly inhibitors. Q01196+Q13951. AlphaScreen CBFb-His/RUNX1-biotin binding, biochemical. 230,000 tested, under 10 active. AID 1477; also: % of control where 0% means no effect
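CBFb-His/RUNX1-biotin, 30 nM each, preincubated 20 min RT; compound 15 min RT; Ni + streptavidin beads 50 ng each, 90 min RT; AlphaScreen read.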
HTT ATP protect: protects HTT-Q103 PC12 cells, measured by ATP | Potency, µM (doses to about 56.4 µM), for inactives: cytoprotection (ATP increase), most hits filed as activators | 230,000 compounds, 0.14% hits | PC12 HTT-Q103 induced, cytoprotection, ATP luminescence, 40 h; also: potency is read from the fitted curve at half-maximal effect; % of control where 0% means no effect; nearly all actives have a fitted effect of over 45% in size
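Cells were plated at 1500 per well in phenol red-free DMEM with 5% equine and 5% calf serum. Tebufenozide (100 nM final) and compounds were added, then ATPlite reagent, and luminescence was read.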
HttQ103 aggreg: inhibitors of mutant huntingtin aggregate formation in PC12 cells; AID 1688; 220,000 compounds, 1.1% hits; Potency, µM (doses to about 46.1 µM), inactives show at the highest dose activity change, negative = inhibition, usual class: inhibitors; PC12 HttQ103-GFP aggregates, Acumen cytometry, 40 h; also: potency is read from the fitted curve at half-maximal effect; % is scaled to controls: 0 for no effect and ±100 for the full control effect; nearly all actives have a fitted effect of over 60% in size
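Steps: seed 1500 PC12 HTTQ103-GFP cells/well; add tebufenozide, 100 nM final; add compound titration; add ATPLite reagent; quantify GFP aggregates by laser scanning cytometry.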
ALDH1A1 block: ALDH1A1 (human) enzyme inhibition | Potency, µM (highest dose often 75.3 µM), for inactives: at the highest dose activity, negative = inhibition, hits mostly inhibitors | Purified ALDH1A1, NADH fluorescence, propionaldehyde substrate | P00352 | 220,000 compounds, 7.3% hits; active = well fitted inhibition curve with a large enough effect, not every such curve was filed as active; inconclusive = small, poorly fitted or top-dose-only effect, or another doubt; inactive = no such curve, though single readings can be large or run the other way;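 also: potency is read from the fitted curve at half-maximal effect; plate controls were no enzyme wells and a reference inhibitor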
Target sequence (P00352 whole entry, looked up): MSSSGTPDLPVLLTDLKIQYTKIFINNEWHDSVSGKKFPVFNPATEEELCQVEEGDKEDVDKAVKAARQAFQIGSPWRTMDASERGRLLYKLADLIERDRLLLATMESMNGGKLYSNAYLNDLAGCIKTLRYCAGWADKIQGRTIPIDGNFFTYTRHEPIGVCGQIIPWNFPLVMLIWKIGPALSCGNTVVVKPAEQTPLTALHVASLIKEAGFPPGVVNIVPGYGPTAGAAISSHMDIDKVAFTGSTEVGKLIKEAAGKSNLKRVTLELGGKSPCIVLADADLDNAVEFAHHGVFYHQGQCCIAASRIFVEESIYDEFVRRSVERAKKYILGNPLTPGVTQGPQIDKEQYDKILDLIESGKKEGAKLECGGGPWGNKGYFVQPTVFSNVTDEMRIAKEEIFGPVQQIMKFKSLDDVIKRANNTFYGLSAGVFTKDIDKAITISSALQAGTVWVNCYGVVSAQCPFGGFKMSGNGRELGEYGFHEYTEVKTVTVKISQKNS
PNC inhibitor: perinucleolar compartment assembly inhibition | activity change (PNC), negative = inhibition, % at 10 µM | 140,000 compounds, 3.1% hits | PC3M PTB-GFP, PNC prevalence imaging, 16 h; active compounds read low;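 active = readout at or below -70, meaning at least 70% loss of cells showing the perinucleolar compartment, a nuclear body marking cancer cells; inconclusive = readout between -30 and a set limit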;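 also: plate controls were DMSO wells for no effect and camptothecin positive control wells for full effect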
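PC3M cells stably expressing PTB-GFP, 750–1000 cells/well, treated 16 h at 37 °C with compound (23 nl of library stock), in duplicate. After paraformaldehyde fixation and Hoechst stain, imaged at 20x; PNC prevalence scored by image analysis.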
HPGD block: blocks human HPGD enzyme activity; purified HPGD, NADH fluorescence kinetic, PGE2 substrate; Potency, µM, for the others: top-dose activity change, negative = inhibition, hits mostly inhibitors; 150,000 compounds, 4.3% hits; active = well fitted inhibition curve with a large enough effect, not every such curve was filed as active; inconclusive = small, poorly fitted or top-dose-only effect, or another doubt; inactive = no such curve, though single readings can be large or run the other way; also: potency is read from the fitted curve at half-maximal effect; % is scaled to controls: 0 for no effect and ±100 for the full control effect
Target sequence (P15428 whole entry, looked up): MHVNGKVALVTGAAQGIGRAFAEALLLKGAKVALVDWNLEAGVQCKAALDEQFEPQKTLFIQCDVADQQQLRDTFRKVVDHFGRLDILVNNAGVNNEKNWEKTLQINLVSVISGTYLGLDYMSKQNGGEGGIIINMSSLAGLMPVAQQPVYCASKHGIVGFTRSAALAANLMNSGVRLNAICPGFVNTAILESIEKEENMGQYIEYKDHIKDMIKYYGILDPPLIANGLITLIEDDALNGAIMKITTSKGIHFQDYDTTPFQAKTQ
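20 nM HPGD preincubated 15 min at room temperature with compound in 50 mM Tris-HCl pH 8, 0.01% Tween 20. Started with 1 mM NAD+ and 30 uM prostaglandin E2; NADH fluorescence (360/450 nm) read 5 times over 30-s intervals, last minus first.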
Active calls of the source: *; ? = inconclusive; · = no result given; ! = a repeat was not active; [ ] = remark or other dose. Unless noted, calls follow the shape of the dose curve; as a rule, active = well fitted curve in the direction sought with a large enough effect; inconclusive = small, poorly fitted or top-dose-only effect, or another doubt; inactive = no such curve, though single readings can be large; an effect the other way counts as inactive or inconclusive.

SMILES	CBFb-RUNX1 inh	HTT ATP protect	HttQ103 aggreg	ALDH1A1 block	PNC inhibitor	HPGD block
COC(=O)CCCC1=CC2=C(c3ccccc3)C(=O)C(C)(OC(=O)C3CCCC3)C(=O)C2=CN1CCc1c[nH]c2ccccc12 (stereo not drawn)	?	-1%[10 µM]	-35%[9.22 µM]	3.2µM*	·	-9%
COc1cc2c(cc1OC)CN(C(=O)CSc1nc3[nH]ncc3c(=O)n1-c1ccccc1)CC2	12%	-1%	4%	28µM*	14	-14%
Cc1cc[n+](-c2nc([O-])sc2/C=N/Nc2ccc([N+](=O)[O-])cc2)cc1	-6%	13%	-1%[9.22 µM]	14µM*	24	-16%
COCCNC(=O)C1CCN(S(=O)(=O)c2ccccc2)CC1	-2%	-38%	-7%	0%	11	25µM*
CCn1c(SCC(=O)O)nnc1-c1ccccc1	16%	11%	0%	-1%	-96*	-12%
COc1ccc(CCC(=O)Nc2cccc(S(=O)(=O)N(C)C)c2)cc1OC	-3%	29%[10 µM]	-13%	-9%	37	-8%
CCn1c2ccccc2c2cc(CN3CCN(S(C)(=O)=O)CC3)ccc21	-12%	-8%[10 µM]	11%	2%	-1	-9%
O=C(CSCc1ccc(Cl)cc1)Nc1ccc(S(=O)(=O)N2CCOCC2)cc1	-1%	7%[0.074 µM]	-2%	-14%	?	-11%
COc1ccc(OC)c(C(c2nnnn2Cc2ccccc2)N2CCN(C3CCCCC3)CC2)c1 (stereo not drawn)	14%	-28%[10 µM]	4%	-3%	12	-8%
O=S(=O)(c1ccc(F)cc1)n1ccc2cccnc21	-1%	0%[10 µM]	-3%	12%	-100*	-6%
Cc1cc(C)n2nc(SCCOc3ccccc3)nc2n1	9%	-41%	-1%	1%	·	·
COc1cccc(CN(C)CC(=O)Nc2ccccc2C(C)C)c1	-22%	-34%	-1%	20µM*	·	·
CC1(C)CC(=O)C2=C(C1)Oc1ncn(Cc3ccco3)c(=N)c1C2c1ccccc1 (stereo not drawn)	-13%	1%	-8%	-9%	-19	·
COc1ccc(N2C(=O)CCC(C(=O)NCc3ccccn3)C2c2ccc(OC)c(OC)c2)cc1 (stereo not drawn)	8%	-2%[10 µM]	17%	8%	?	-9%
CCCCn1c(SCC(=O)NCc2ccco2)nc2cc(S(N)(=O)=O)ccc21	-9%	-12%	-1%	14µM*	27	?
COc1c(C)cc(C(=O)C2CCCN(C(=O)c3cccc(-n4cccn4)c3)C2)cc1C (stereo not drawn)	23%	-41%	-6%	?	·	·
O=C(NC[C@H](O)c1ccccc1)c1ccccc1	6%	6%	·	-1%	·	-24%
Cn1cnnc1SCc1ccccc1[N+](=O)[O-]	4%	11%[10 µM]	3%[9.22 µM]	·	·	·
Cc1ccc(-c2oc3ccccc3c(=O)c2O)cc1	5%	-13%	11µM*	2%	-9	-20%
O=C(Nc1ccc(F)cc1)c1ccc(COc2ccccc2)cc1	0%	·	-8%	3%	?	-11%
CC1CCN(C(=S)c2ccc([N+](=O)[O-])cc2)CC1	-7%	28%[10 µM]	19%	?	-8	22µM*
CCN(CC)CCCN=Cc1c(O)n(-c2ccccc2C)c(=O)c2ccccc12	5%	7%[10 µM]	-31%[9.22 µM]	·	·	·
COCCSc1ccccc1C(=O)NCC1CCCO1 (stereo not drawn)	-3%	9%	28%	1%	-10	-10%
O=C(CCCc1cccs1)Nc1nc2c(s1)CCCC2	0%	·	0.028µM*	-13%	-23	-7%
O=C1Nc2ccccc2C1=Nc1ccc(-c2nnc3n2CCCCC3)cc1	0%	8%[10 µM]	?	?	3	5µM*
SMILES	CBFb-RUNX1 inh	HTT ATP protect	HttQ103 aggreg	ALDH1A1 block	PNC inhibitor	HPGD block
Cc1cccc(NC(=S)NCCc2ccccc2)n1	-7%	-28%	-20%	?	·	·
CCCC/C=C/C(NC(=O)CCc1ccccc1)c1ccccc1 (stereo not drawn)	3%[2.36 µM]	0%	-11%	-9%	-119*	-12%
Cc1ccccc1-c1nc2sc3c(c2c(=O)o1)CCC3	-3%	-4%[10 µM]	-8%	-16%	12	16µM*
COC[C@H]1O[C@@H](c2c(OC)cc(OC)cc2OC)[C@H](OC)[C@@H](OC)[C@@H]1OC	-4%	·	·	6%	·	-10%
Cc1cc(C)n(-c2nc(C)nc3c2cnn3-c2ccccc2)n1	0%	12%[10 µM]	11%	1%	-96*	?
COc1ccc(S(=O)(=O)Cc2ccc(C(=O)N3CCCC3)o2)cc1	2%	-38%	-19%	?	?	-15%
CC(C)NC(=O)CC(c1ccccc1)c1cc(Br)ccc1O (stereo not drawn)	-1%	2%[10 µM]	-22%	2%	?	25µM*
Cc1occc1C(=O)NNC(=O)Nc1ccc([N+](=O)[O-])cc1	5%	6%	-20%	14µM*	·	·
CCc1cccc(C)c1NC(=O)c1cccc(N(C)C)c1	-2%	-17%	7%	?	-26	14µM*
CO/N=C(\C(=O)N[C@@H]1C(=O)N2C(C(=O)[O-])=C(C[N+]3(C)CCCC3)CS[C@@H]12)c1csc(N)n1	15%[21.7 µM]	?	11%	-4%[20.9 µM]	·	-11%
COc1ccccc1-c1cc(C(F)(F)F)nc(S(C)(=O)=O)n1	0%	-149%	?	-4%	?	25µM*
Cc1ccccc1C(=O)NC(=S)Nc1ccccc1N1CCCC1	-30%	-23%	-2%[9.22 µM]	25µM*	·	·
N#CC(C#N)=C(Nc1ccc(F)cc1)SCc1cccc(Br)c1	11%	-64%[10 µM]	2.2µM*	1%	-24	-2%
O=C(CCCN1C(=O)/C(=C/c2ccccc2Cl)SC1=S)Nc1ccccn1	-4%	6%[10 µM]	-12%	-2%	17	16µM*
COc1ccc(NC2=NCC(=O)N2c2ccccc2)c(OC)c1	-2%	17%[10 µM]	6%	3%	-94*	2%
COc1ccc(CCNC(=O)C2CCC(CNS(=O)(=O)c3ccc(F)cc3)CC2)cc1OC (stereo not drawn)	-2%	11%[10 µM]	0%	?	·	·
CC(=O)Nc1ccc(Oc2cnc3ccccc3n2)cc1	9%	23%	11µM*	9%	?	-21%
Cc1ccc(S(=O)(=O)/N=C(/c2ccc(F)cc2)N2CCCCC2)cc1	1%	-3%[10 µM]	17%	25µM*	?	-9%
O=C(CN1CCN(Cc2ccccc2)CC1)NCCNc1ccc([N+](=O)[O-])cn1	6%	-42%	12%	9.5µM*	·	·
COc1ccc(C(C)=O)cc1COC(=O)CNC(=O)c1ccccc1F	-3%	1%[1.9 µM]	21%	7.1µM*	?	?
Cn1ncc2c(N3CCN(c4ccc(Cl)c(Cl)c4)CC3)ncnc21	1%	-12%[10 µM]	19%	7%	·	·
COc1ccccc1NS(=O)(=O)c1cc(N2Cc3ccccc3C2=N)ccc1N1CCOCC1	7%	-17%	15%	8.9µM*	·	·
